Inconclusive results are not listed. The call rests on the fitted dose curve; in most records, active means well fitted activation curve with a large enough effect; inconclusive means small, poorly fitted or top-dose-only effect; inactive means flat fitted curve, though single readings scatter.
test: qHTS for Inhibitors of Cell Surface uPA Generation: Confirmatory Assay for Cherry-picked Compounds; conditions: cell surface uPA activity generation, qHTS confirmation; series mostly up to 115 µM; inhibition: at the top concentration; further: 0% is about no effect
Procedure, shortened: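 RAW 264.7 cells at 4000/well, incubated overnight, then treated with compounds. After 24 h at 37 C, viability was read by ATPlite luminescence. An increase in signal indicates blocked uPA-dependent LF entry.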

inhibition, inactive:
O=C(NCc1ccco1)/C(=C\c1cccs1)NC(=O)c1ccccc1 -0.346%
Cc1ccc(S(=O)(=O)NCC(=O)OC(C)C(=O)NCc2ccc3c(c2)OCO3)cc1 (centres undefined) -1.17%
CCc1ccc(NC(=O)Cn2cnc([N+](=O)[O-])c2)cc1 -1.53%
COc1ccccc1-c1ccc(SCC(=O)NCCc2ccccc2)nn1 -1.94%
C[N+]1(CC(O)c2ccccc2)CCCCCC1 (centres undefined) -0.146%
O=C(COc1ccc(C(=S)N2CCOCC2)cc1)N1CCOCC1 -1.16%
O=c1[nH]c(SCc2cccc(Cl)c2)nc2ccccc12 2.3%
Cc1c(NC(=S)Nc2ccc(Cl)cc2)c(=O)n(-c2ccccc2)n1C -0.742%
COc1ccc(/C(N)=N/OC(=O)Cc2ccccc2OC)cc1 -0.507%
COc1ccc(Cl)cc1NC(=O)CSc1nc(=O)n(CCN(C)C)c2c1CCCC2 -4.07%
COC(=O)/C(C#N)=C/c1c(N2CCN(c3ccccc3)CC2)nc2c(C)cccn2c1=O -2.02%
O=C(Nc1ccc(S(=O)(=O)N2CCOCC2)cc1)c1cc(-c2ccccc2O)n[nH]1 -1.36%
OCC[C@@H]1C[C@H](O)[C@@H](O)[C@]2(OCCc3ccccc32)O1 -1.16%
CCOC(=O)CN1C(=O)N[C@@H](c2ccco2)C(C(=O)OC)=C1C -2.99%
CC1(C)CC(=O)C([N+](=O)[O-])=C(NCCCC(=O)O)C1 1.47%
CCC1=NN(C(=O)C(=O)Nc2ccc(OC)cc2)C(O)(C(F)(F)F)C1 (centres undefined) -1.82%
O=C(NNC(=O)c1ncc(Cl)c(Cl)c1Cl)c1ccc(F)cc1 1.74%
COc1ccccc1N1CCN(C(=O)CCC(=O)N2CCN(c3ccc(F)cc3)CC2)CC1 -1.44%
Cc1c(C(=O)N2CCN(S(=O)(=O)c3cccs3)CC2)oc2ccc(F)cc12 -0.992%
COc1ccc(CCNC(=O)CSc2nc(N)c3c(C)c(C)oc3n2)cc1OC -2.04%
O=C(NCCCN1CCCC1=O)c1cccc(Oc2ccccc2)c1 -1.6%
O=C(CCCC(=O)N(c1cccc(F)c1)C(C(=O)NC1CCCC1)c1ccc(O)cc1)Nc1ccccn1 (centres undefined) -2.36%
CCOC(=O)C1(CC2CCCCO2)CCN(Cc2nccn2-c2cccc(C)c2)CC1 (centres undefined) -2.87%
CCCCCOC(=O)C1=C(C)NC(=O)NC1c1ccccc1 (centres undefined) 0.136%
CCOCCOc1cc(NCc2ccccc2)c2ncn(C(C)C)c2c1 -3.46%
Cc1nc(NC(=O)COC(=O)CCc2ccccc2)c(Cl)cc1Cl -3.77%
CCN(CC)CCCNC(=O)c1cn(C)c(=O)c2c1c1ccccc1n2C 5.19%
Cc1cc2[nH]c(=O)c(=O)[nH]c2cc1S(=O)(=O)NC1CCC(C)CC1 (centres undefined) -1.26%
O=C(/C=C/c1cccc(Oc2ccccc2)c1)N1CCOCC1 0.233%
COc1ccc(C2=C/C(=C\c3ccccc3OC(C)=O)C(=O)O2)cc1 -2.92%
Clc1ccc(C2=NN=C3COc4ccccc4N3C2)cc1 -2.4%
CC(NC(=O)C1CCC(C(=O)NC(C)c2ccccc2)CC1)c1ccccc1 (centres undefined) 0.975%
CCN(C1CCS(=O)(=O)C1)S(=O)(=O)c1ccc2ccccc2c1 (centres undefined) -1.14%
COc1ccccc1N1CCN(CC(=O)c2c(C)[nH]c3ccccc23)CC1 1.37%
COc1ccc2nc(C)cc(Nc3ccccc3O)c2c1 -3.55%
Cc1nc2ccc(Br)cn2c1C(=O)N/N=C\c1ccccc1Cl 0.471%
O=C(NNC(=O)c1cccc(-n2cccc2)c1)c1ccc(F)cc1 -1.92%
O=C(COc1cc2oc(=O)cc(-c3ccccc3)c2cc1Cl)NC(Cc1c[nH]c2ccc(O)cc12)C(=O)O (centres undefined) 0.485%
O=C(NCc1ccc2c(c1)OCO2)c1ccccn1 -0.59%
